# Laboratory results from PubChem BioAssay (NCATS).
# Results filed as inconclusive are left out. Active and inactive are the calls of the source. The call rests on the fitted dose curve; in most records, active means well fitted curve in the direction sought with a large enough effect; inconclusive means small, poorly fitted or top-dose-only effect, or another doubt; inactive means no such curve, though single readings can be large; an effect the other way counts as inactive or inconclusive.
# Biological target: Calcium and integrin-binding protein 1 (Homo sapiens) (UniProt Q99828)
# Assay: Validation qHTS for Identification of Calcium Integrin Binding protein 1 (CIB1) Competitor (AID 1508618)
# Conditions: CIB1-GST / FITC-alphaIIb peptide fluorescence polarization; series mostly up to 114 µM; activity change, negative = inhibition: at the top concentration
# Outline: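 In this qHTS validation, the LOPAC set (up to 114 uM) was tested for blocking CIB1 binding to a fluorescein-tagged alphaIIb peptide, with FP detection at 480/540 nm.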
# On the % scale 0 is the no-effect control and ±100 the full control effect.
# Calcium and integrin-binding protein 1 (Homo sapiens), sequence (Q99828 whole entry, looked up): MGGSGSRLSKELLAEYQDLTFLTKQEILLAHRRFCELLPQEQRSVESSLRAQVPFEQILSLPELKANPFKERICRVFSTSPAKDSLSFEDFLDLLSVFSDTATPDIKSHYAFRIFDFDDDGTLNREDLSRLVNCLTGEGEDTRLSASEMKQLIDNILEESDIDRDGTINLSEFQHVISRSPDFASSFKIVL
Structure (SMILES),"activity change, negative = inhibition",outcome
S=C(NC1CCCCC1)N1CCC(c2cnc[nH]2)CC1,2.73% (inactive),–
Cn1cnc(CCN)c1,10.8% (inactive),–
O=C(O)CC[N+](=O)[O-],8.77% (inactive),–
O=C(Cc1ccc(Cl)c(Cl)c1)N1CCCCC1CN1CCCC1 (configuration not stated),3.85% (inactive),–
NC1CC1c1ccccc1 (configuration not stated),9.96% (inactive),–
C[C@@H]1O[C@H](C[N+](C)(C)C)C[C@H]1O,7.6% (inactive),–
CN[C@@H]1C[C@@H](c2ccc(Cl)c(Cl)c2)c2ccccc21,1.88% (inactive),–
C[N+]1(C)C2CCC1CC(OC(=O)C(CO)c1ccccc1)C2 (configuration not stated),–,inactive

# Biological target: Calcium and integrin-binding protein 1 (Homo sapiens) (UniProt Q99828)
# Assay: Primary qHTS for Identification of Calcium Integrin Binding Protein 1 (CIB1) Competitor (AID 1508620);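 further: GST tagged CIB1 binding a fluorescein labelled alphaIIb integrin peptide tracer; top concentration of the series differs between compounds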
# Conditions: CIB1-GST / FITC-alphaIIb peptide fluorescence polarization; series mostly up to 57.7 µM; activity change, negative = inhibition: at the top concentration
# Outline: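 CIB1-GST (1 uM final) and compound incubated 15 min at room temperature before adding FITC-alphaIIb peptide tracer (100 nM final). Competition for binding read by fluorescence polarization (ex 480, em 540) after another 15 min at room temperature.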
row,Structure (SMILES),"activity change, negative = inhibition"
1,S=C(NC1CCCCC1)N1CCC(c2cnc[nH]2)CC1,5.37% [at 114 µM] (inactive)
2,CCCCCCCCc1ccc(O)cc1,-8.75% [at 228 µM] (inactive)
3,ClC1=C(Cl)[C@]2(Cl)[C@@H]3[C@@H]4C[C@@H]([C@H]5O[C@@H]45)[C@@H]3[C@@]1(Cl)C2(Cl)Cl,-23.1% [at 228 µM] (inactive)
4,NC1CC1c1ccccc1 (configuration not stated),3.45% (inactive)
